According to PubChem BioAssay AID1159580 (chemical genetic matrix, 2015):
“And” between values parts separate entries of the source, which are not always exact repeats. Identical values can stand only once. The whole screen tested about 5,500 compounds, of which about 2,000 (36%) were called active. Roughly 18% stayed inconclusive and do not appear here. No stated cut-off is given here; in the data, active means normalized growth mostly below about 0.91 (no sharp cut-off); inconclusive means no clear call, values can overlap the other calls; inactive means mostly above about 0.92. The list shows a part of the results.

Test: chemical genetic growth profiling, strain panel (AID 1159580);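 further: tested at 20 µM; growth read once vehicle control cultures reached saturation at 30 °C; 1 = growth at the plate median or of vehicle wells; lower values mean less growth of the strain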
Settings: S. cerevisiae deletion strains, growth OD

Measured: normalized growth

CC1(C)NC(=O)N(c2ccc([N+](=O)[O-])c(C(F)(F)F)c2)C1=O
inactive: locus YAL013W, strain DEP1, hits give low values 1.01 and 0.99 | locus YAL021C, strain ccr4, hits give low values 1.02 | locus YAL026C, strain drs2, hits give low values 0.983 | locus YAL030W, strain snc1, hits give low values 0.99 | locus YAL040C, strain CLN3, hits give low values 1.05 | locus YBL061C, strain skt5, hits give low values 0.98 | locus YBR009C, strain hhf1, hits give low values 0.982 | locus YBR021W, strain FUR4, hits give low values 1.02 | locus YBR023C, strain chs3, hits give low values 0.987 | locus YBR171W, strain sec66, hits give low values 0.98 | locus YBR229C, strain ROT2, hits give low values 1.01 | locus YBR231C, strain swc5, hits give low values 0.989 | locus YBR279W, strain paf1, hits give low values 0.994 | locus YCL011C, strain gbp2, hits give low values 0.985 | locus YCL016C, strain dcc1, hits give low values 0.986 | locus YCL029C, strain bik1, hits give low values 0.967 | locus YCL061C, strain MRC1 (second series), hits give low values 1 | locus YCL061C, strain MRC1, hits give low values 0.976 | locus YCL069W, strain vba3, hits give low values 0.98 | locus YCR088W, strain abp1, hits give low values 0.982 | locus YDL005C, strain med2, hits give low values 0.993 | locus YDL035C, strain GPR1, hits give low values 1 | locus YDL040C, strain nat1, hits give low values 0.984 | locus YDL074C, strain BRE1, hits give low values 1.02 | locus YDL101C, strain DUN1, hits give low values 1.01 | locus YDL134C, strain PPH21, hits give low values 1.02 | locus YDL185W, strain tfp1, hits give low values 0.977 | locus YDL192W, strain arf1, hits give low values 0.983 | locus YDR001C, strain nth1, hits give low values 0.985 | locus YDR069C, strain doa4, hits give low values 0.99 | locus YDR101C, strain arx1, hits give low values 0.982 | locus YDR137W, strain rgp1, hits give low values 0.894 | locus YDR150W, strain NUM1, hits give low values 1.03 | locus YDR159W, strain sac3, hits give low values 0.985 | locus YDR162C, strain NBP2, hits give low values 1 | locus YDR195W, strain ref2 0.975 | locus YDR297W, strain sur2, hits give low values 0.99 | locus YDR318W, strain mcm21, hits give low values 0.994 | locus YDR334W, strain swr1, hits give low values 0.989 | locus YDR335W, strain msn5, hits give low values 0.994 | locus YDR363W, strain ESC2, hits give low values 0.975 | locus YDR388W, hits give low values 0.983 | locus YDR392W, strain spt3, hits give low values 0.998 | locus YDR502C, strain sam2, hits give low values 0.984 | locus YEL003W, strain gim4, hits give low values 0.985 | locus YEL037C, strain rad23, hits give low values 0.988 | locus YEL061C, strain CIN8 (second series), hits give low values 0.989 | locus YEL061C, strain CIN8, hits give low values 0.999 | locus YER002W, strain NOP16, hits give low values 0.996 | locus YER015W, strain faa2, hits give low values 0.971 | locus YER016W, strain bim1, hits give low values 0.983 | locus YER110C, hits give low values 0.971 | locus YER111C, strain swi4, hits give low values 0.985 | locus YER155C, strain BEM2 (second series), hits give low values 0.987 | locus YER155C, strain BEM2, hits give low values 0.996 | locus YER167W, strain BCK2, hits give low values 1.01 | locus YFR010W, strain ubp6, hits give low values 0.985 | locus YGL078C, strain dbp3, hits give low values 0.986 | locus YGL086W, strain mad1, hits give low values 0.992 | locus YGL167C, strain pmr1, hits give low values 0.983 | locus YGL173C, strain kem1, hits give low values 0.976 | locus YGL227W, strain vid30, hits give low values 0.973 | locus YGL240W, strain doc1, hits give low values 0.98 | locus YGL248W, strain PDE1, hits give low values 1.01 | locus YGL253W, strain hxk2, hits give low values 0.985 | locus YGR078C, strain PAC10, hits give low values 1.01 and 0.981 | locus YGR135W, strain pre9, hits give low values 0.98 | locus YGR229C, strain SMI1, hits give low values 1.02 | locus YGR252W, strain gcn5, hits give low values 0.978 | locus YHR013C, strain ard1, hits give low values 0.97 | locus YHR027C, strain rpn1, hits give low values 0.984 | locus YHR030C, strain SLT2, hits give low values 1.01 and 0.984 | locus YHR079C, strain IRE1 (second series), hits give low values 0.988 | locus YHR079C, strain IRE1, hits give low values 1 | locus YHR094C, strain hxt1, hits give low values 0.986 | locus YHR129C, strain ARP1, hits give low values 1.01 | locus YHR142W, strain chs7, hits give low values 0.986 | locus YHR200W, strain rpn10, hits give low values 0.987 | locus YIL066C, strain RNR3, hits give low values 1.02 | locus YIL073C, strain SPO22, hits give low values 1 | locus YIL125W, strain kgd1, hits give low values 0.986 | locus YIR030C, strain dcg1, hits give low values 0.983 | locus YJL092W, strain hpr5, hits give low values 0.978 | locus YJL095W, strain BCK1 (second series), hits give low values 0.982 | locus YJL095W, strain BCK1, hits give low values 0.991 and 1 | locus YJL115W, strain asf1, hits give low values 0.992 | locus YJL129C, strain trk1, hits give low values 0.991 | locus YJL134W, strain LCB3, hits give low values 1.01 | locus YJL154C, strain vps35, hits give low values 0.988 | locus YJL164C, strain tpk1, hits give low values 0.985 | locus YJL166W, strain qcr8, hits give low values 0.986 | locus YJL168C, strain set2, hits give low values 0.987 | locus YJL187C, strain SWE1 (second series), hits give low values 1.01 | locus YJL187C, strain SWE1, hits give low values 0.981 | locus YJR043C, strain POL32, hits give low values 1 | locus YJR066W, strain TOR1, hits give low values 0.956
